An excerpt weighted towards active compounds, which were near 2.9% of everything screened.
Rtt109 HAT inh – inhibitors of Candida albicans Rtt109/Vps75 histone acetyltransferase; purified Rtt109/Vps75, ThioGlo CoA-SH fluorescence, 4 h; inhibition, % at 34.9 µM; 330,000 tested, 0.16% active;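 active means inhibition of at least 50% in every replicate; inconclusive means best replicate reaches 50% inhibition but some replicates fall short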
sPLA2-III inh – Inhibits HGIII-sPLA2 liposome hydrolysis, primary screen; Q9NZ20; QFRET BODIPY PC-A2 liposome hydrolysis, fluorescence; inhibition, % at 12.2 µM; 370,000 tested, 0.56% active;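 active means inhibition above mean plus 3 SD of compounds lying within the high and low control bounds, cut at about 19% in these data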
Target sequence (Q9NZ20 whole entry, looked up): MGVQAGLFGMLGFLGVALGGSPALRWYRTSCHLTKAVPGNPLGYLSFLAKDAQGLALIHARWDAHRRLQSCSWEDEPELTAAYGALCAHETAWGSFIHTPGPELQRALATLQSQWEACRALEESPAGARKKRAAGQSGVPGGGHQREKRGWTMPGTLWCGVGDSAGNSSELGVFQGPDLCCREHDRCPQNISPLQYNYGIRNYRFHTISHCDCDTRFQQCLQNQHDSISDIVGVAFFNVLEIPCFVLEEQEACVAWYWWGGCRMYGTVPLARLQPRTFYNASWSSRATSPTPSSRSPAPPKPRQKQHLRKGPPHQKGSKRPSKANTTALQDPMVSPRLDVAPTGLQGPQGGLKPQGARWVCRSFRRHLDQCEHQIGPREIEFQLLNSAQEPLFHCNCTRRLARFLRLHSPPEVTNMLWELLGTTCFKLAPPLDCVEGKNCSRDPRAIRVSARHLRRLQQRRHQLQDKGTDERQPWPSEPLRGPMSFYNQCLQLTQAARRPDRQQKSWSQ
Myeloid diff MLP – myeloid differentiation induction. 360,000 tested, 1% active. ER-HoxA9 myeloid progenitors, lysozyme-GFP differentiation, flow cytometry. calls only at 10 µM;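 active means normalized GFP-positive differentiation at or above the plate's own cutoff, the solvent-only control mean plus 3 SD; inconclusive means no clear call, values can overlap the other calls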;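 further: cells exposed to compound for four days before flow analysis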
DAGLB inh – diacylglycerol lipase beta (human) inhibition | Q8NCG7 | HEK293T DAGLB membrane lysate, EnzChek fluorogenic substrate | inhibition, % at 5.17 µM | 340,000 tested, 0.059% active; in the data active means inhibition above about 34%
H9c2 protect – protects H9c2 cardiomyocytes from peroxide injury; 360,000 tested, 0.63% active; H2O2 injury protection, ATPLite, 2 h; protection from H2O2 cell death, % at 20 µM;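 active means compounds giving at least 50% protection of heart cells from peroxide-induced death in the single-dose screen, raw or plate-pattern-corrected value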
ABHD5-PLIN5 inh – blocks binding of human ABHD5 to perilipin-5. inhibition, % at 4 µM. 360,000 tested, 0.78% active. Split G. princeps luciferase complementation, luminescence, 4 h. Q00G26+Q8WTS1;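 active means inhibition above the mean inhibition across every tested compound plus 3 SD, cut at about 22% in these data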
Myeloid diff CP1 – myeloid differentiation induction; 2,300 tested, 2% active; calls only; shares compounds with Myeloid diff MLP; AID 651706; ER-HoxA9 myeloid progenitors, GFP/Mac1 double-positive flow;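 active means share of green or green-and-red cells above 9 and 9% in run 1 or 4 and 3% in run 2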
GFP autofluor – flagged as fluorescent in myeloid differentiation counter-screen; shares compounds with Myeloid diff MLP; 2,300 tested, 7.4% active; ER-HoxA9 myeloid progenitors, no estrogen, GFP autofluorescence flow cytometry; vehicle wells 0%, positive control 100%; fluorescence response, % (test concentration not listed);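 active means over 5% cells positive for green fluorescent reporter, or over 2% positive for both it and APC stain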
Hits are given with their value; – = inactive; ? = inconclusive; · = no result shown; + = active, no number.

SMILES	Rtt109 HAT inh	sPLA2-III inh	Myeloid diff MLP	DAGLB inh	H9c2 protect	ABHD5-PLIN5 inh	Myeloid diff CP1	GFP autofluor
Nc1cccn2c(-c3ccc(Cl)cc3)cnc12	–	–	+	–	–	–	–	–
CC1Oc2ccccc2OC1(O)c1ccccn1 (stereo unspecified)	–	–	–	–	–	–	·	·
N#CCC(=O)Nc1ccc(C(=O)NCCc2c[nH]c3ccccc23)cc1	–	–	·	–	–	–	·	·
CC(=O)/C=C(\C)Nc1c(C)n(C)n(-c2ccccc2)c1=O	–	–	–	–	–	–	·	·
O=C(CSc1ccc2c(c1)OCCO2)Nc1ccc(N2CCOCC2)cc1	–	–	–	–	–	–	·	·
O=C(Nc1ccc(N2CCN(C(=O)c3ccccc3)CC2)cc1)c1cccnc1	–	–	–	–	–	–	·	·
COc1cccc(Oc2c(C)oc3c(CN4CCCC4)c(O)ccc3c2=O)c1	–	–	–	–	–	–	–	–
Cc1ccc(CNC(=O)COC(=O)c2nc(-c3ccccc3)oc2C)cc1	–	–	–	–	–	–	–	–
O=C1COc2ccc(C(=O)NCc3ccco3)cc2N1	66.9	–	–	–	–	–	–	–
Cc1ccc(S(=O)(=O)NC(CC(=O)O)c2ccc(F)cc2)cc1 (stereo unspecified)	–	–	–	–	–	–	·	·
Oc1ccc2ccccc2c1C=Nc1ccccc1Br	–	–	–	–	–	–	–	–
c1ccc(COc2ncnc3c2ncn3CCCN2CCN(c3ncccn3)CC2)cc1	·	–	–	–	–	–	–	–
O=[N+]([O-])c1cccc(/C=C/c2nc(C=Nc3ccc4ccccc4c3)c(O)o2)c1	–	–	+	–	–	–	–	5.7
Cc1ccccc1NC(=S)/C(=C(\[O-])c1ccc(C)c([N+](=O)[O-])c1)[n+]1ccccc1	–	–	–	–	–	–	·	·
Cc1ccc(S(=O)(=O)Nc2cccc(-c3cn4ccsc4n3)c2)cc1	–	–	–	–	–	–	–	–
CCOc1ccc(/C=N/Nc2ccc(C(F)(F)F)cc2[N+](=O)[O-])cc1O	–	–	–	–	–	–	·	·
CCn1c(=O)c(C(=O)NCc2ccccc2)c(O)c2ccccc21	–	–	–	–	–	–	·	·
COC(=O)[C@]12CCCCC=C1N(Cc1ccccc1)C(=O)[C@H](CC(=O)N1CCSCC1)C2	·	–	–	·	·	–	·	·
CC(C)C(=O)N(Nc1nc2ccccc2s1)C(=O)C(C)C	–	–	+	–	–	–	–	–
O=C1NC(Cc2ccccc2)c2nc3ccccc3c(=O)n2-c2ncccc21 (stereo unspecified)	·	–	–	–	–	–	·	·
CN1C2CCC1/C(=C\c1ccccc1)C(=O)/C2=C\c1ccccc1	–	–	–	–	–	–	·	·
O=C(N/N=C\CCc1ccccc1)c1ccco1	–	–	–	–	–	–	–	–
COCCCN1CC(=O)N2C(c3ccc(OC)c(OC)c3)c3[nH]c4ccccc4c3C[C@H]2C1=O (stereo partly specified)	–	–	–	–	–	–	·	·
CNC(=O)OCc1nc(SSC(C)(C)C)n(C)c1COC(=O)NC	–	–	?	–	–	–	·	·
COc1cccc(N=CC2=C(O)CC(C)(C)CC2=O)c1	–	–	–	–	–	–	·	·
SMILES	Rtt109 HAT inh	sPLA2-III inh	Myeloid diff MLP	DAGLB inh	H9c2 protect	ABHD5-PLIN5 inh	Myeloid diff CP1	GFP autofluor
O=C(COC(=O)/C=C/c1ccco1)Nc1ccc(F)cc1Cl	–	–	–	–	–	–	·	·
O=C(NN(c1ccccc1)c1ccccc1)c1ccccc1F	–	–	–	–	–	–	·	·
CC1CC(C)CN(c2ncc3c(n2)CC(c2ccccc2)CC3=O)C1 (stereo unspecified)	–	–	+	–	–	–	–	–
C#CCOCCOCCOCCNc1nc(N2CCN(C(=O)Cn3cc(CCCN=C(N)N)nn3)CC2)nc(N2CCN(C(=O)[C@H]([C@@H](C)CC)n3cc(CCCCN)nn3)CC2)n1	–	–	–	–	–	–	·	·
Cc1cccc(NC(=O)CNC(=O)c2ccco2)n1	–	–	–	–	–	–	·	·
COc1ccc(Br)cc1C(=O)NC(=S)Nc1ccc2[nH]c(=O)[nH]c2c1	–	–	–	–	–	–	·	·
COc1ccc(OC)c(NC(=O)CN2C(=O)COc3ccc(C)cc32)c1	–	–	–	–	–	–	·	·
Clc1ccc(C2=NN(c3ccccc3)C(c3ccco3)C2)cc1 (stereo unspecified)	–	–	–	–	–	–	·	·
CCN1CCN(Cc2cccc(Oc3ccc(Cl)cc3)c2)CC1	–	–	+	–	–	–	–	–
Cc1cccn2c(=O)c(/C=C3\SC(=S)NC3=O)c(NCCCN3CCOCC3)nc12	–	–	+	–	–	–	–	–
CC1CC(C)CN(CCCNC(=O)CCC(=O)N2CCOc3ccccc32)C1 (stereo unspecified)	–	–	–	–	–	–	–	–
CCN(C(=O)CN1CCN(C)CC1)c1c(N)n(Cc2ccccc2)c(=O)[nH]c1=O	–	–	–	–	–	–	·	·
COc1ccc(NC(=O)Cn2c3ccccc3c3nc4n(c(=O)c32)CCS4)cc1OC	–	–	–	–	–	–	·	·
Cc1ccc(NC(=O)CN(C)C(=O)COC(=O)/C=C/c2cccs2)cc1	–	–	–	–	–	–	·	·
O=C(CN1C(=O)S/C(=C\c2ccc(O)cc2)C1=O)c1ccccc1	–	–	–	–	–	–	–	–
O=C(O)C1CCCCC1C(=O)Nc1cccc(C(=O)N2CCCCC2)c1 (stereo unspecified)	·	–	+	–	–	–	–	–
CC[C@H](C)[C@H]1CNC(=S)N1CC1CCN(CCC23CC4CC(CC(C4)C2)C3)CC1	–	–	–	–	–	–	·	·
CCc1ccc(NC2CC(=O)N(c3ccc(OC)cc3OC)C2=O)cc1 (stereo unspecified)	·	–	–	–	–	–	–	–
COCCn1c(=NC(=O)CCS(=O)(=O)c2ccccc2)sc2ccccc21	–	–	–	–	–	–	·	·
O=C(/C=C/c1cccc([N+](=O)[O-])c1)N1CCN(c2ccccc2F)CC1	–	–	–	–	–	–	·	·
CCOC(=O)C1=C(CN2c3ccccc3CC2C)NC(=O)NC1c1ccccc1 (stereo unspecified)	·	–	+	–	–	–	–	–
CN(CC(=O)Nc1ccc2c(c1)OCCO2)Cc1nc2ccccc2c(=O)[nH]1	–	–	–	–	–	–	·	·
O=C(c1ccccc1)c1ccc(C(=O)N2CCN(c3ccccc3Cl)CC2)cc1	–	–	–	–	–	–	–	–
N#Cc1ccc(-c2csc(NC(=O)/C=C/c3cccs3)n2)cc1	–	–	+	–	–	–	–	–
COC(=O)CCCN1C(=O)c2cccc3cccc(c23)C1=O	–	–	–	–	–	–	·	·
COC(=O)c1sc(-c2ccc(C(C)(C)C)cc2)cc1NC(=O)CCC(=O)O	·	–	–	·	–	–	·	·

Compound activity: PubChem, several laboratories
